Data taken from the supplement of paper PMC11732987, “Enantioselective OTUD7B fragment discovery through chemoproteomics screening and high-throughput optimisation” (Communications Chemistry, 2025).

What was measured:
Test in all cases: log2 ratio of Biotin-Ahx-Ub-VS probe labelling (fragment/DMSO); higher = less target engagement (more negative = stronger competition), active = hit call of the paper (q ≤ 0.05, log2 ratio ≤ -1)
Details in all cases: compound concentration: 200 uM; treatment time: 3 h
USP19 = molecular target: T1, USP19 (UniProt O94966)
T1 sequence (whole entry): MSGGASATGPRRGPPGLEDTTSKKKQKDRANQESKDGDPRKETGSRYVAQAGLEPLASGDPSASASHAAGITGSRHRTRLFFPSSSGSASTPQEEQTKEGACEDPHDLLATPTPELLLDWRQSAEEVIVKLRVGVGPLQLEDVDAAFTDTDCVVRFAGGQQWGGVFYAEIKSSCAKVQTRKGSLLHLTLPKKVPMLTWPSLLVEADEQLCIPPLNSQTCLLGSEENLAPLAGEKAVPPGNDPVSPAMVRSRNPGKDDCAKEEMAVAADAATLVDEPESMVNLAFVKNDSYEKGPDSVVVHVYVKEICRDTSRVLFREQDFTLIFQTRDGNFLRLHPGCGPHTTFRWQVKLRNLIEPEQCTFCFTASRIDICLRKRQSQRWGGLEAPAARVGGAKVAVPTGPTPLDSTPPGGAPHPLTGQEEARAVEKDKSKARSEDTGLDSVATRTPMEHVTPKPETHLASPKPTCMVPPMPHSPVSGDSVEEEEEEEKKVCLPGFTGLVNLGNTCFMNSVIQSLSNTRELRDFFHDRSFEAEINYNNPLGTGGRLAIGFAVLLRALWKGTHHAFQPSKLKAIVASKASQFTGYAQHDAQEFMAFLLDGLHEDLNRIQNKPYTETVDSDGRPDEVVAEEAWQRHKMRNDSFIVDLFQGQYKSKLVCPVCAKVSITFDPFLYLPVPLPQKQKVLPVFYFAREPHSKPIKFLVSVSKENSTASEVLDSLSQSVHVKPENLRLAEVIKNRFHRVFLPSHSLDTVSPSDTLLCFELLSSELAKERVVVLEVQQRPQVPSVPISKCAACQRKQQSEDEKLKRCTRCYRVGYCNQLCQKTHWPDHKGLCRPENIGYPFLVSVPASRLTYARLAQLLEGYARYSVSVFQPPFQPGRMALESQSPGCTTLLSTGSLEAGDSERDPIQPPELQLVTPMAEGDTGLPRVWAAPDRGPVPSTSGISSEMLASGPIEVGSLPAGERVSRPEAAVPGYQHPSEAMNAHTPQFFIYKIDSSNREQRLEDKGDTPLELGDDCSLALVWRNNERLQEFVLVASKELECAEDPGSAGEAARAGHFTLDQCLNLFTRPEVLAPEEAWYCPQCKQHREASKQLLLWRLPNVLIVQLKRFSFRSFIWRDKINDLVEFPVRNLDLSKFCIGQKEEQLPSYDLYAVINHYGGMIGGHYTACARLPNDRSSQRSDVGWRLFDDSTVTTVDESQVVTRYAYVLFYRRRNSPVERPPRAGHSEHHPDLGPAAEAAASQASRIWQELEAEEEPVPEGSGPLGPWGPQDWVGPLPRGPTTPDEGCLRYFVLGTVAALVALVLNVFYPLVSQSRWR
Method in brief: (§1)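 Using Biotin-Ahx-Ub-VS at 0.5 µM final for 1 h, DUBs were labelled in HEK293T lysate (495 µg per sample) that had first been treated in triplicate with fragment at 200 µM or vehicle for 3 h. NeutrAvidin enrichment, LysC and trypsin digestion and diaPASEF LC-MS/MS followed. Spectronaut label-free quantities were global-median-normalised. Values are average log2 fragment/vehicle ratios by unpaired t-test, using proteins with ≥2 unique peptides.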

USP22 = molecular target: T2, USP22 (UniProt Q9UPT9)
T2 sequence (whole entry): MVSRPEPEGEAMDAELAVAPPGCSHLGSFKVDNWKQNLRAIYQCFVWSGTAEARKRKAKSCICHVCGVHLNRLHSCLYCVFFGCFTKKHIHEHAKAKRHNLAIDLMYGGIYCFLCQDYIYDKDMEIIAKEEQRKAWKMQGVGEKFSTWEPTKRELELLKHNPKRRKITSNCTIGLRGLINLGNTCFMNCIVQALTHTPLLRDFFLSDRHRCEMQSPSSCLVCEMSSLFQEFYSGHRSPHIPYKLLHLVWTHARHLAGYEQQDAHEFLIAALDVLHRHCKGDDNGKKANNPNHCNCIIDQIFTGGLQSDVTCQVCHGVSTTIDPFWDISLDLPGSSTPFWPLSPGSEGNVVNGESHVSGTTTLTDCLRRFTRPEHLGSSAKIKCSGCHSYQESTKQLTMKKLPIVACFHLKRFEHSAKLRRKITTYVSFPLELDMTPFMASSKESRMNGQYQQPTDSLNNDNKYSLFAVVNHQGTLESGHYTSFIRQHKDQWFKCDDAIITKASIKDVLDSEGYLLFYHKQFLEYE
Method in brief: as §1

USP24 = USP24 (UniProt Q9UPU5)
Method in brief: as §1

USP25 = molecular target: T3, USP25 (UniProt Q9UHP3)
T3 sequence (whole entry): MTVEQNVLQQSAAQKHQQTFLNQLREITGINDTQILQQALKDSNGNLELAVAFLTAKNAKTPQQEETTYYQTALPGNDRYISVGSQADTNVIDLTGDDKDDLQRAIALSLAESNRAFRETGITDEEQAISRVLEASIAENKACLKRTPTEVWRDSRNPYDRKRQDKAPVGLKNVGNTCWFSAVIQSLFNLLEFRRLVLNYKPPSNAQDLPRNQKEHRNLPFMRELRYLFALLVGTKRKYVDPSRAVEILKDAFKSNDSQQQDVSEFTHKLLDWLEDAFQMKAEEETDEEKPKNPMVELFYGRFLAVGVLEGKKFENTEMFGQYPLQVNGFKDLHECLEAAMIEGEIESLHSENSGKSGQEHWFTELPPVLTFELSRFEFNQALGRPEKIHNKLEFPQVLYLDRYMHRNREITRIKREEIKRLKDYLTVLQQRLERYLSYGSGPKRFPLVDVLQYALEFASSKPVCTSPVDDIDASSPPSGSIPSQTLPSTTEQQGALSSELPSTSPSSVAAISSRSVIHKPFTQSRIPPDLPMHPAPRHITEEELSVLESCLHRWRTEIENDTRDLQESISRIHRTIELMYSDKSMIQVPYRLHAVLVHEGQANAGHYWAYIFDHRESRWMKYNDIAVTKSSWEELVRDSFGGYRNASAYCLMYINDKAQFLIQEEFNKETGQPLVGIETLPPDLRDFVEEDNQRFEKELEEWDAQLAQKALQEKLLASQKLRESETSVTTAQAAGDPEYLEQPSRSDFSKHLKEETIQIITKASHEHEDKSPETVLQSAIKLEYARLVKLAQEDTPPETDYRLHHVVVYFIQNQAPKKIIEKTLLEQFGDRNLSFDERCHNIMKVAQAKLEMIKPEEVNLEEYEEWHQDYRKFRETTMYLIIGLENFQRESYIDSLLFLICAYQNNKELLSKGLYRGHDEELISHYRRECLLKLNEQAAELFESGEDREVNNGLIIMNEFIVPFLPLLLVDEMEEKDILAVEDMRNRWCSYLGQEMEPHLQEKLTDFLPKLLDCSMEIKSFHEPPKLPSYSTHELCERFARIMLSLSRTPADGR
Method in brief: as §1

USP28 = molecular target: T4, USP28 (UniProt Q96RU2)
T4 sequence (whole entry): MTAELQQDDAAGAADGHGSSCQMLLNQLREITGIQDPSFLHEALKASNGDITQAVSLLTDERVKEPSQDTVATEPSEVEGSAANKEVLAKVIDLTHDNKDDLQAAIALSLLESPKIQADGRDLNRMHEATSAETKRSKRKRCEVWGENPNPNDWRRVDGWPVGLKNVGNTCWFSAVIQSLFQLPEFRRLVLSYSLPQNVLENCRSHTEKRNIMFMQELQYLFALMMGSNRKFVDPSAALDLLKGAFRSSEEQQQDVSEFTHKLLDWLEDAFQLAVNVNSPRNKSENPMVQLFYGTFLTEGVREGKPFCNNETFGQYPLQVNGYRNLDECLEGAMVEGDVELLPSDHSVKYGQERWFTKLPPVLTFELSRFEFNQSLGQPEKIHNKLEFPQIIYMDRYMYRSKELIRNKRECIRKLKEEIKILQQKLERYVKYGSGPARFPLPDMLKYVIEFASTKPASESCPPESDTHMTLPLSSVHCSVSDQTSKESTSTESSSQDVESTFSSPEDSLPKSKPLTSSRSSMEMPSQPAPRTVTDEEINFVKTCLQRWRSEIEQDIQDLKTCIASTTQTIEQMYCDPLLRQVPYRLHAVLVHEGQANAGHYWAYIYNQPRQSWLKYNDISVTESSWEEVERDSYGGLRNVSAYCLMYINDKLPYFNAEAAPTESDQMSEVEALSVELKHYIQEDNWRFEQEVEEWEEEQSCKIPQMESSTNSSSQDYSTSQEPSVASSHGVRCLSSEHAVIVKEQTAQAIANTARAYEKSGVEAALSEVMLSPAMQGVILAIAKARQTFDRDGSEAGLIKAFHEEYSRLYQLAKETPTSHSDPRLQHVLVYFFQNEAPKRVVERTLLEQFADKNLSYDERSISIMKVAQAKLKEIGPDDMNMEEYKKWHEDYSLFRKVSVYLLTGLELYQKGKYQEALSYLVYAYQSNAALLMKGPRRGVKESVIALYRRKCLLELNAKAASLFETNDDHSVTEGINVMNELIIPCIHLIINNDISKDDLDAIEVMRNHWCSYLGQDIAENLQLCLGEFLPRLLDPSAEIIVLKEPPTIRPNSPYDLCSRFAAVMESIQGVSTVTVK
Method in brief: as §1

Measured: log2 ratio of Biotin-Ahx-Ub-VS probe labelling

Sequence of USP24 (Q9UPU5 whole entry): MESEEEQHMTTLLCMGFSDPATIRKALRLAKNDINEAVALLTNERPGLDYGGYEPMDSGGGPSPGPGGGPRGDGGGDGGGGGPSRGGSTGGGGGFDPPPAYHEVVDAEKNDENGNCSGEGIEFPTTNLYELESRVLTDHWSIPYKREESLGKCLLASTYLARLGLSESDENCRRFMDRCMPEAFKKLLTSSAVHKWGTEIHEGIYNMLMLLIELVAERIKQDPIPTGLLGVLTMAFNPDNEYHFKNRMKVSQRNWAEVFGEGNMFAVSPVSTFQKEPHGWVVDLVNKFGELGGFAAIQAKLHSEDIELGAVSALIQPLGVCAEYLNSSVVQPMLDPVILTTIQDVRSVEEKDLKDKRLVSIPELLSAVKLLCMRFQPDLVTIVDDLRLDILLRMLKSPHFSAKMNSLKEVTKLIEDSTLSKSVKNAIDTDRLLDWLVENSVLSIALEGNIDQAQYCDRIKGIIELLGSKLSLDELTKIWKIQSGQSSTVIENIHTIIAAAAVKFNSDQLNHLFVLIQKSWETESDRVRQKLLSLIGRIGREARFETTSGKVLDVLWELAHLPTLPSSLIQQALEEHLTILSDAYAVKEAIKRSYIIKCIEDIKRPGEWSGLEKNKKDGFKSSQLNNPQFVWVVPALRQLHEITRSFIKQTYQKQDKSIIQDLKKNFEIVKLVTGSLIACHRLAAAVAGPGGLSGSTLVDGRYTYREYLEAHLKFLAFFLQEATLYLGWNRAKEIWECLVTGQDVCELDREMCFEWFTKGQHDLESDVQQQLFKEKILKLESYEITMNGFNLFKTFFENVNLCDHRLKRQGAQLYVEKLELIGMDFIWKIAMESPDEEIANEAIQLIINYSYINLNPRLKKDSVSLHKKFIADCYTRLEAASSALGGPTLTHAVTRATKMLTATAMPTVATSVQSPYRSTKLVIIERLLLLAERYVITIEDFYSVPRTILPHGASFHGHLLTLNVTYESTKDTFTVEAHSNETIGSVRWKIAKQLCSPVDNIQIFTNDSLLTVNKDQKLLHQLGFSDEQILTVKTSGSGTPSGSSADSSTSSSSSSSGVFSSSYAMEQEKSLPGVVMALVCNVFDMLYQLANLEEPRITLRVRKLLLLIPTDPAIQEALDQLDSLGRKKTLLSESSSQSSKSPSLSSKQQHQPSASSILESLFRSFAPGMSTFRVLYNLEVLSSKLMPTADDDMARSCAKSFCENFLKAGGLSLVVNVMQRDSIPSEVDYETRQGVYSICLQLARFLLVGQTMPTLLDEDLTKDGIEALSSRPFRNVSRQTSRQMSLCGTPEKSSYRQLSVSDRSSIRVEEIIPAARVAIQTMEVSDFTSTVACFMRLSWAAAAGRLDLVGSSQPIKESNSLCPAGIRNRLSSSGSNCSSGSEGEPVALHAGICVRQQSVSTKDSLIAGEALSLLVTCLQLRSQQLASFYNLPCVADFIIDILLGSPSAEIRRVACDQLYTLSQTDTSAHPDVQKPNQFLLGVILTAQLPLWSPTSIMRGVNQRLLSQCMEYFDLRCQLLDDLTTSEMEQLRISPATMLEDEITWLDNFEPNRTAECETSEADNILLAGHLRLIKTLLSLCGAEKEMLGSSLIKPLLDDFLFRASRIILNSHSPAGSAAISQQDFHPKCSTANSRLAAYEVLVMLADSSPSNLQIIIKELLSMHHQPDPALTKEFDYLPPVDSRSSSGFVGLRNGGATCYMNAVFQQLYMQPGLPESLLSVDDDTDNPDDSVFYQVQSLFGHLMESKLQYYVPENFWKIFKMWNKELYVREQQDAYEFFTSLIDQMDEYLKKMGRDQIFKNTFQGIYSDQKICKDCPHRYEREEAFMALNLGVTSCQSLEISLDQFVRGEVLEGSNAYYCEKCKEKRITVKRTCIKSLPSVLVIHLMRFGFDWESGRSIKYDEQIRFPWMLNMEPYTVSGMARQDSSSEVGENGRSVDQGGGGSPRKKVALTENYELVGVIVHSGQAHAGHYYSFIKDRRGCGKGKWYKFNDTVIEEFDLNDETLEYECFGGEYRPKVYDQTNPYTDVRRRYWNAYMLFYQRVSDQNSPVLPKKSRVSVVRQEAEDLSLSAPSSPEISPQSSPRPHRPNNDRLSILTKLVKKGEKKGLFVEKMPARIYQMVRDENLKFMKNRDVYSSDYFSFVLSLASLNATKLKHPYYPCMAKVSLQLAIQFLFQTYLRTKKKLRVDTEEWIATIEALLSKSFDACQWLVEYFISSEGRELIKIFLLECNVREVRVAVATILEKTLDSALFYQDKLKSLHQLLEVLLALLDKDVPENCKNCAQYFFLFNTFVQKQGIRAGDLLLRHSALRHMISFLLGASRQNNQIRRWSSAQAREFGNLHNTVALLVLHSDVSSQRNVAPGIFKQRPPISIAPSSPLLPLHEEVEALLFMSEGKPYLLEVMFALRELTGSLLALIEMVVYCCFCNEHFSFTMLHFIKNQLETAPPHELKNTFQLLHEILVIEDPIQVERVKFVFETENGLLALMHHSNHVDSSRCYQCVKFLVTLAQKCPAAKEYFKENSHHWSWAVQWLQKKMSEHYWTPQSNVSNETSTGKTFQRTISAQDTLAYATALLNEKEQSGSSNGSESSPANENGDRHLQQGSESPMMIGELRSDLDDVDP

CC(=O)C1CCCCN1C(=O)CCl (stereo not given)
inactive: USP19 -0.14 | USP22 0.0806 | USP24 0.0726 | USP25 0.106 | USP28 -0.2
